Assay results as given in PubChem BioAssay (NCI).
About 83,000 compounds went through this panel and 20% of them were active in at least one assay; those are over-represented in the sample as a whole.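 Testing used 96-well plates and a 48-hour single-concentration exposure. Example: -40 means 40% of the starting cells died.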 A number with no mark means an inactive call. The source made the active and inactive calls. How the source made its calls: active means growth percent below 10; inactive means the rest.

Tests used:
Assay in all cases: NCI-60 one-dose screen, 48 h (100 = growth as untreated, 0 = no growth, -100 = all killed)
Details in all cases: 10 µM unless noted
NCI-H23 lung = test system: NCI-H23 lung
NCI-H226 lung = test system: NCI-H226 lung
NCI-H322M lung = test system: NCI-H322M lung
HOP-62 NSCLC = test system: HOP-62 NSCLC
NCI-H460 lung = test system: NCI-H460 lung
HOP-92 NSCLC = test system: HOP-92 NSCLC
NCI-H522 lung = test system: NCI-H522 lung
A549/ATCC NSCLC = test system: A549/ATCC NSCLC
786-0 renal = test system: 786-0 renal
DU-145 prostate = test system: DU-145 prostate
K-562 leukemia = test system: K-562 leukemia
MALME-3M melanoma = test system: MALME-3M melanoma
MDA-MB-231 breast = test system: MDA-MB-231 breast
RXF 393 renal = test system: RXF 393 renal
SF-268 CNS = test system: SF-268 CNS
SF-295 CNS = test system: SF-295 CNS
SF-539 CNS = test system: SF-539 CNS
UACC-257 melanoma = test system: UACC-257 melanoma
COLO 205 colon = test system: COLO 205 colon

Compound	growth (NCI-H23 lung) [%]	growth (NCI-H226 lung) [%]	growth (NCI-H322M lung) [%]	growth (HOP-62 NSCLC)	growth (NCI-H460 lung)	growth (HOP-92 NSCLC)	growth (NCI-H522 lung)	growth (A549/ATCC NSCLC)	growth (786-0 renal)	growth (DU-145 prostate) [%]	growth (K-562 leukemia)	growth (MALME-3M melanoma)	growth (MDA-MB-231 breast) [%]	growth (RXF 393 renal)	growth (SF-268 CNS) [%]	growth (SF-295 CNS)	growth (SF-539 CNS)	growth (UACC-257 melanoma)	growth (COLO 205 colon)
Cc1c2c(cn1Cc1ccccc1)CCc1cn(C)nc1-2	63.7	95.3	107	92.1%	93.3%	40%	78.3%	89.8%	81.8%	111	58.1%	101%	89.5	83.9%	102	57.7%	83.1%	79.3%	–
Nc1c(-c2nc3ccc(Br)cc3c(=O)[nH]2)nnn1-c1ccccc1	82.6	107	71.5	87%	43.5%	94.7%	73.9%	74.8%	87.6%	62.3	–	86.8%	82.2	103%	60	68%	90.9%	95.9%	102%
CC(=O)c1ccc2c(c1)CCN2	102	102	101	96.8%	117%	82.5%	91%	98%	108%	104	111%	–	96.1	107%	98.9	125%	101%	104%	102%
Cc1cccc(-c2cc(O)c(C(=O)N3CCOCC3)s2)c1	55.2	68	63.6	38.3%	17.7%	73.7%	0.179% (active)	37.7%	51.4%	60.3	–	52.6%	56.7	62.9%	57.1	37.9%	33.6%	52.8%	94.9%
Cn1nnnc1-c1ccc(N)cc1	88.7	107	92.7	95.9%	105%	96.3%	84.2%	95.6%	93.8%	99	–	99.1%	106	111%	91.7	98.1%	98.8%	106%	110%
Nc1c(-c2nc3ccccc3c(=O)[nH]2)nnn1-c1ccc(Cl)cc1	78.9	102	78.3	57.2%	56.2%	101%	52.5%	40.6%	82.2%	77.3	–	83.3%	85	81.9%	66.8	73.6%	50.5%	84.8%	98.6%
COc1cc(C(=O)/C=C/c2c(-c3ccc(F)cc3)nc3ncccn23)cc(OC)c1OC	39.3	63.4	69.9	68.1%	21.6%	23.6%	-0.92% (active)	61.1%	70.7%	31.8	17.9%	50.7%	64.4	13.6%	51	56.4%	28.5%	47%	–
O=c1[nH]nc(-c2ccc(Cl)cc2)cc1Cc1ccccc1	92.3	79.9	155	90.5%	104%	86.2%	35%	42.1%	96.9%	104	79%	–	79.5	3.35% (active)	99.4	89.6%	65.2%	84.3%	116%
COc1c(C)cnc(CSc2nc(-c3ccc(C)cc3)cn2-c2ccc(Cl)cc2)c1C	97	102	80.9	89.5%	101%	103%	55.9%	88.6%	95.3%	107	–	93.4%	88.5	108%	99.6	110%	105%	91.5%	96%
COc1cc(NC(=O)c2cc(O)c(CC=C(C)C)c(O)c2)cc2c1O[C@]1(C)CC[C@@H](O)C(C)(C)[C@H]1C2	39	79.4	67.9	31.4%	27.2%	-0.592% (active)	8.19% (active)	40.3%	1.24% (active)	42.8	–	43.9%	32.8	-23.6% (active)	42	-49.6% (active)	-34.6% (active)	36.3%	-28.8% (active)
Cc1ccc(-n2nnc(C3=NCCc4c3[nH]c3ccc(Cl)cc43)c2C)cc1	80.6	76.2	85	72.2%	72.5%	76.4%	30.9%	41.3%	78.2%	87.3	–	98.3%	80.4	102%	80.6	70.6%	92.9%	57.9%	101%
CC1(C)N=C(N)N=C(N)N1c1ccc(Cl)c(Cl)c1	19.2	52.1	52.7	16.4%	17%	72.3%	45.3%	30.1%	9.73% (active)	46.5	23.6%	67.8%	68.4	61.4%	42.9	17.2%	13.4%	55.6%	–
CN(C)CCC(O)(Cc1ccccc1)c1ccccc1 (centres undefined)	100	115	120	111%	112%	106%	116%	106%	105%	–	103%	114%	108	117%	–	103%	103%	111%	107%
Nc1c(C(=O)Nc2ccccc2)sc2nc3c(cc12)CCCCCC3	22.5	27	29.2	15.5%	4.61% (active)	76.5%	-11.6% (active)	15%	10.4%	18.6	7.92% (active)	31.3%	–	-38.7% (active)	36.6	-0.47% (active)	-41.8% (active)	44.9%	-17% (active)
CCOC(=O)c1nnn(C(Cc2ccccc2Cl)C(=O)OCC)c1C (centres undefined)	105	103	108	93.4%	101%	93.5%	68.9%	82.6%	102%	109	–	117%	104	109%	111	111%	107%	83.6%	105%
CCCCCCCCc1cc[n+](CC(=O)c2ccc(Br)cc2)cc1	49.5	53.6	96.2	8% (active)	-84.9% (active)	24.1%	-91.5% (active)	-84.1% (active)	16.6%	37	–	-25.4% (active)	13.8	-24% (active)	52.5	34%	–	-61.2% (active)	-89.6% (active)
N#Cc1c(N)nc2c(nnn2-c2cccc(C(F)(F)F)c2)c1N	86.6	92.4	89.8	80.5%	95.9%	77.6%	75.2%	78%	101%	99	–	121%	78.3	92.7%	91.9	95.6%	96.9%	103%	104%
